Assay outcomes (PubChem)
Compounds with a hit are over-represented: about 1.5% of the library has one in this group of screens.
PI5P4K alpha inh – blocks human PI5P4K alpha kinase activity. max response, %. actives 1.2% (n = 330,000). P48426. PI5P4Kalpha enzyme, ADP-Glo luminescence, 60 min; stronger effect = lower value. AID 652105; active = max response of -50% or lower; inconclusive = between -30% and -50%; inactive = -30% or higher; also: value at the top dose of about 77 µM
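Controls without substrate or without enzyme flank wells where PI5P4Kalpha converts substrate using 5 microM ATP (final). Incubation lasts 60 minutes at room temperature; ADP formed is read by ADP-Glo luminescence.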
BLM inh – inhibitors of human Bloom syndrome helicase BLM | actives 0.2% (n = 350,000) | P54132 | AID 2528 | Potency, µM (doses to about 56.1 µM), without a hit: at the highest dose activity change, negative = inhibition, actives largely listed as inhibitors | recombinant BLM DNA unwinding, fluorescence dequenching;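 also: potency is read from the fitted curve at half-maximal effect; plate controls were vehicle for no effect and no enzyme for full effect; nearly all actives have a fitted effect of over 35% in size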
APE1 inh – APE1 (human) endonuclease inhibition. P27695. recombinant APE1, TAMRA/BHQ-2 abasic DNA cleavage fluorescence. Potency, µM (highest dose often 65.8 µM), for the others: top-dose activity change, negative = inhibition, actives largely listed as inhibitors. actives 0.35% (n = 350,000). AID 2517;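 also: potency is read from the fitted curve at half-maximal effect; plate controls were vehicle for no effect and reference inhibitor for full effect; nearly all actives have a fitted effect of over 55% in size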
Target sequence (P27695 whole entry, looked up): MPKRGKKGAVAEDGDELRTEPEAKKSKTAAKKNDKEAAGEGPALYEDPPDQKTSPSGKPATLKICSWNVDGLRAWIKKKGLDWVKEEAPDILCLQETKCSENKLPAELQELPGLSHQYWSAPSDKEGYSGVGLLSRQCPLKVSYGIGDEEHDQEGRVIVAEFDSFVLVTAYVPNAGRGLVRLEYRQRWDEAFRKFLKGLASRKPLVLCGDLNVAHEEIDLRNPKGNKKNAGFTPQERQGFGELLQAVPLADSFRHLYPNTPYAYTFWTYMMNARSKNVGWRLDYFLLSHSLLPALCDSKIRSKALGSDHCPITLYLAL
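Incision of a quenched TAMRA/BHQ-2 THF abasic-site duplex (50 nM) by 0.75 nM APE1, after 15 min compound preincubation, measured as fluorescence increase over three 60 s reads. Values normalized to buffer, DMSO and NSC13755 control wells.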
RECQ1 inh-1 – blocks DNA unwinding by human RECQ1 | P46063 | RECQ1 DNA unwinding, red fluorescence kinetic read | Potency, µM (titrated, usually from 57.3 µM), inactives show at the top dose activity, negative = inhibition, actives largely listed as inhibitors | actives 0.54% (n = 240,000);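 also: potency is read from the fitted curve at half-maximal effect; plate controls were vehicle for no effect and no enzyme for full effect; nearly all actives have a fitted effect of over 30% in size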
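50 nM RECQ1T1 preincubated 15 min with compound in Tris pH 8.0 buffer with MgCl2, DTT, Tween-20 and 2.5 ug/ml poly(dI-dC); started with 200 nM TAMRA/BHQ-2 forked duplex and 2 mM ATP. Unwinding read as fluorescence (525/598 nm), two reads 2 h apart.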
WRN inhibitor – inhibitors of human WRN helicase. Q14191. WRN helicase unwinding, fluorescent forked duplex, kinetic. Potency, µM (highest dose often 114 µM), inactives show at the top dose activity change, negative = inhibition, most hits filed as inhibitors. actives 0.46% (n = 360,000); also: potency is read from the fitted curve at half-maximal effect; nearly all actives have a fitted effect of over 55% in size
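Primary qHTS, 1536-well format. 20 nM WRN + compound, 15 min RT; start with 100 nM forked fluorophore/quencher duplex, 2 mM ATP (final); kinetic read ex 525/em 598 nm.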
FEN1 inh – human FEN1 inhibition | P39748 | Recombinant FEN1 flap cleavage, fluorescence, 15 min | Potency, µM (doses to about 114 µM), for the others: at the highest dose activity change, negative = inhibition, usual class: inhibitors | actives 0.35% (n = 390,000) | AID 588795; also: potency is read from the fitted curve at half-maximal effect; nearly all actives have a fitted effect of over 65% in size
Target sequence (P39748 whole entry, looked up): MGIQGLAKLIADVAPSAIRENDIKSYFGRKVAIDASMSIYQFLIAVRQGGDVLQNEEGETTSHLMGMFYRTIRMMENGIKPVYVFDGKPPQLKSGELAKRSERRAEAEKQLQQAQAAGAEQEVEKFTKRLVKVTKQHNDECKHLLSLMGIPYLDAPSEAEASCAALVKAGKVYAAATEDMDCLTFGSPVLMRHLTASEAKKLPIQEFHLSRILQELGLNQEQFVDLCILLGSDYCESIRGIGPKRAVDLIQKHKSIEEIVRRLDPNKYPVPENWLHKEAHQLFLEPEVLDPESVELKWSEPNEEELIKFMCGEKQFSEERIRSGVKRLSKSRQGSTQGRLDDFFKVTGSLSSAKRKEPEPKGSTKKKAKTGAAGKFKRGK
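FEN1 at 10 nM, compound pretreatment for 15 min (room temperature), 50 nM final substrate to initiate; endpoint reads at 0 and 15 min; DMSO-only plates used as vehicle background.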
RECQ1 conf – confirmation of human RECQ1 helicase inhibitors; shares compounds with RECQ1 inh-1; RECQ1 helicase DNA unwinding, fluorescence; Potency, µM (series often up to 229 µM), for the others: at the highest dose activity change, negative = inhibition, most hits filed as inhibitors; actives 28% (n = 610); also: potency is read from the fitted curve at half-maximal effect; nearly all actives have a fitted effect of over 45% in size
RECQ1 ADP FP – displaces ADP in a fluorescence polarization counter-screen for RECQ1 hits. shares compounds with RECQ1 inh-1. ADP fluorescence polarization displacement counterscreen. Potency, µM (series often up to 228 µM), inactives show at the top dose activity change, negative = inhibition, usual class: inhibitors. actives 27% (n = 530). AID 2711; also: potency is read from the fitted curve at half-maximal effect; nearly all actives have a fitted effect of over 45% in size
RECQ1 inh-2 – RECQ1 helicase inhibition confirmed, round 2. shares compounds with RECQ1 inh-1. recombinant RECQ1 DNA unwinding, red fluorescence. Potency, µM (highest dose often 119 µM), for inactives: at the highest dose activity, negative = inhibition, actives largely listed as inhibitors. actives 15% (n = 1,100); also: potency is read from the fitted curve at half-maximal effect; nearly all actives have a fitted effect of over 50% in size
Numbers without * were called inactive; i = inactive; ? = inconclusive; / = no result shown; [ ] = remark or other dose. Unless noted, calls follow the shape of the dose curve; as a rule, active = well fitted curve in the direction sought with a large enough effect; inconclusive = small, poorly fitted or top-dose-only effect, or another doubt; inactive = no such curve, though single readings can be large; an effect the other way counts as inactive or inconclusive. Unless noted, % is scaled to controls: 0 for no effect and ±100 for the full control effect.

SMILES	PI5P4K alpha inh	BLM inh	APE1 inh	RECQ1 inh-1	WRN inhibitor	FEN1 inh	RECQ1 conf	RECQ1 ADP FP	others
COCCOC(=O)c1[nH]c2c(c1C)C(=O)CC(c1ccccc1)C2 (configuration not stated)	-1	1%	4%	4%	-2%	-7%	/	/
Cc1cc(O)cc(O)c1C(=O)OC1(C)C(=O)C=C2C=C(/C=C/C(=O)O)OC=C2C1=O (configuration not stated)	/	84%	14µM*	28µM*	/	/	/	/	RECQ1 inh-2=?
O=C(O)c1ccccc1NS(=O)(=O)c1cccc(C(F)(F)F)c1	/	0%	3%	4%	-9%	0%	/	/
Cc1ccc(S(=O)(=O)N(Cc2ccccc2)Cc2ccco2)cc1	-1	-11%	-6%	-15%	-10%	-22%	/	/
COc1ccccc1-n1c(SCC(=O)O)nnc1-c1ccc(S(=O)(=O)N2CCCCC2)cc1	/	0%	3%	-1%	-12%	15%	3%	2%
CCN(Cc1ccccc1)c1ccc(/C=N/NS(=O)(=O)c2cccc([N+](=O)[O-])c2)cc1	0	-11%	-11%	-4%	-16%	-11%	/	/
COc1ccc(CNCc2ccccc2)cc1COc1ccc(NC(C)=O)cc1	/	/	/	/	/	-23%	/	/
Cc1nnc(N2CCC(C(=O)NCCC(C)C)CC2)c2nn(-c3ccc(Cl)cc3)c(C)c12	/	0%	/	/	/	-5%	/	/
O=C(Nc1ccc(S(=O)(=O)Nc2nccs2)cc1)c1ccc(=O)[nH]c1	?	-28%	?	?	?	-26%	/	/	RECQ1 inh-2=?
CCc1ccc(S(=O)(=O)c2cn(CC)c3cc(N4CCCCC4)c(F)cc3c2=O)cc1	/	-5%	/	/	/	-7%	/	/
COc1ccc(CCn2c(N)c(C(=O)NCc3ccco3)c3nc4ccccc4nc32)cc1OC	/	-10%	?	?	-32%	?	/	/	RECQ1 inh-2=-5%
CCOC(=O)c1noc2ncnc(Nc3ccc(C)c(F)c3)c12	/	-1%	/	/	/	-4%	/	/
COCC(=O)N1c2nc(-c3ccco3)nn2C2(CCCCC2)[C@@H]2CCCC[C@@H]21	/	-2%	/	/	/	-5%	/	/
COc1ccc(CNc2ncnc3nc[nH]c23)cc1	/	/	/	/	/	5%	/	/
CCOC(=O)c1ccc(NC(=O)CCC(=O)NCc2ccco2)cc1	-8	-3%	-9%	/	13%	-1%	/	/
O=C(COC(=O)c1ccc([N+](=O)[O-])s1)NCCc1ccccc1	-4	/	?	/	28%	?	/	/
O=c1c(O)c(-c2ccc(O)cc2)oc2cc(O)ccc12	/	-6%	?	i	/	/	/	/
O=C(O)CCC(=O)N1CCc2cc(S(=O)(=O)NC3CCCC3)ccc21	/	-1%	18%	-8%	1%	0%	10%	-3%
CCC1CN(C(=O)N2CCC(C(=O)NCCc3ccc(OC)cc3OC)CC2)c2cc(C)ccc2O1 (configuration not stated)	/	-7%	/	/	/	1%	/	/
O=C(NC1CCCCC1)C(c1ccncc1)n1c(=O)c(-c2ccccc2)nc2ccccc21 (configuration not stated)	-1	/	/	/	4%	/	/	/
CCCn1c(/N=C/c2ccccc2O)nc2ccccc21	1	1%	10%	i	-8%	7%	/	/
Cc1nn(-c2ccccc2)c(Cl)c1C(=O)NCc1cccs1	?	-21%	0%	?	-7%	-14%	/	/	RECQ1 inh-2=-22%
Cc1cc(=O)[nH]c(Nc2cccc(C(F)(F)F)c2)n1	1	-4%	7%	-16%	2%	13%	/	/
O=C(O)c1cccc(N2C(=O)c3cccc4cccc(c34)C2=O)c1	-1	0%	25%	/	-22%	-4%	/	/
CN(C)CCCN1C(=O)c2cc3ccccc3cc2C1=O	4	-2%	-9%	/	1%	1%	/	/
SMILES	PI5P4K alpha inh	BLM inh	APE1 inh	RECQ1 inh-1	WRN inhibitor	FEN1 inh	RECQ1 conf	RECQ1 ADP FP	others
COc1ccc(CCNC(=O)c2ccc3c(Cl)c4c(nc3c2)CCCC4)c(OC)c1	/	-3%	/	/	/	12%	/	/
Cc1ccc(CNS(=O)(=O)c2ccc3c(c2)CCN3C(=O)CCCC(=O)O)cc1	-9	2%	-11%	i	-31%	-9%	14%	-8%
O=C(COc1ccc(-c2ccccc2)cc1)Nc1cccnc1	2	/	6%	/	8%	16%	/	/
O=C(Cn1cnc2cc([N+](=O)[O-])ccc2c1=O)NC(c1ccccc1)c1ccccc1	-5	-7%	12%	?	4%	-2%	/	/	RECQ1 inh-2=-5%
Cc1ccccc1Nc1nc(N)nc(COC(=O)c2ccccc2)n1	-4	-4%	0%	4%	4%	7%	/	/
O=C(O)c1ccc(Cl)c(NC(=O)C2CCCN2S(=O)(=O)c2cccc3nsnc23)c1 (configuration not stated)	2	1%	-2%	-2%	-4%	-3%	1%	1%
O=C(O)c1ccccc1SSc1ccccc1C(=O)O	-1	-9%	14%	/	-14%	-4%	/	/
O=C(CSC(=S)N1CCCC1)c1cc(Br)cc(Br)c1O	-25	-11%	2%	32µM*	56µM*	-15%	/	/	RECQ1 inh-2=50µM*
CSc1nc2ccccc2cc1/C=C(\C#N)c1cccc(Cl)c1	3	-3%	16%	13µM*	-17%	-11%	/	/	RECQ1 inh-2=-7%
CCOC(=O)C1Nc2ccc(C)cc2C2C=CCC12 (configuration not stated)	?	/	/	/	-7%	-11%	/	/
Cc1ccc(NC(=O)CSc2nnc(-c3cccc([S+](=O)([O-])N4CCCC4)c3)n2-c2ccccc2)cc1	/	/	49%	/	/	/	/	/
Cn1c(Cn2nnc3ccccc32)nnc1SCC(=O)N1c2ccccc2CCc2ccccc21	/	-3%	?	-2%	20%	-15%	/	/
